Laboratory results: PubChem BioAssay (NCATS)
Records with an inconclusive call do not appear. Calls of active or inactive are those of the source. Calls come from the whole dose curve; as a rule, active = well fitted inhibition curve with a large enough effect; inconclusive = small, poorly fitted or top-dose-only effect; inactive = flat fitted curve, though single readings scatter.

Experiments:
Assay in all cases: qHTS profiling for inhibitors of Plasmodium falciparum proliferation (AID 504749); note: nearly all actives have a fitted effect of over 60% in size
AA1029 = conditions: P. falciparum in erythrocytes, SYBR Green DNA, 72 h; series mostly up to 28.7 µM
In short: (§1)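 In a 72 h erythrocytic culture (37 C, humidified, 5% CO2) at 2.5% hematocrit and 0.3% starting parasitemia, compounds were tested; SYBR Green I in detergent lysis buffer stained parasite DNA overnight.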

ATS95 = conditions: P. falciparum in erythrocytes, SYBR Green DNA, 72 h; series mostly up to 28.7 µM
In short: as §1

C2A = conditions: P. falciparum in erythrocytes, SYBR Green DNA, 72 h; series mostly up to 28.7 µM
In short: as §1

CP217 = conditions: P. falciparum in erythrocytes, SYBR Green DNA, 72 h; series mostly up to 28.7 µM
In short: as §1

CP237 = conditions: P. falciparum in erythrocytes, SYBR Green DNA, 72 h; series mostly up to 28.7 µM
In short: as §1

CP238 = conditions: P. falciparum in erythrocytes, SYBR Green DNA, 72 h; series mostly up to 28.7 µM
In short: as §1

CP250 = conditions: P. falciparum in erythrocytes, SYBR Green DNA, 72 h; series mostly up to 12.8 µM
In short: as §1

CP252 = conditions: P. falciparum in erythrocytes, SYBR Green DNA, 72 h; series mostly up to 12.8 µM
In short: as §1

CP256 = conditions: P. falciparum in erythrocytes, SYBR Green DNA, 72 h; series mostly up to 28.7 µM
In short: as §1

CP262 = conditions: P. falciparum in erythrocytes, SYBR Green DNA, 72 h; series mostly up to 28.7 µM
In short: as §1

CP265 = conditions: P. falciparum in erythrocytes, SYBR Green DNA, 72 h; series mostly up to 12.8 µM
In short: as §1

CP297 = conditions: P. falciparum in erythrocytes, SYBR Green DNA, 72 h; series mostly up to 28.7 µM
In short: as §1

ECU = conditions: P. falciparum in erythrocytes, SYBR Green DNA, 72 h; series mostly up to 28.7 µM
In short: as §1

FAB9 = conditions: P. falciparum in erythrocytes, SYBR Green DNA, 72 h; series mostly up to 28.7 µM
In short: as §1

N140 = conditions: P. falciparum in erythrocytes, SYBR Green DNA, 72 h; series mostly up to 28.7 µM
In short: as §1

P93_24 = conditions: P. falciparum in erythrocytes, SYBR Green DNA, 72 h; series mostly up to 28.7 µM
In short: as §1

PAD = conditions: P. falciparum in erythrocytes, SYBR Green DNA, 72 h; series mostly up to 28.7 µM
In short: as §1

PC15 = conditions: P. falciparum in erythrocytes, SYBR Green DNA, 72 h; series mostly up to 28.7 µM
In short: as §1

SC27B = conditions: P. falciparum in erythrocytes, SYBR Green DNA, 72 h; series mostly up to 28.7 µM
In short: as §1

TAB165 = conditions: P. falciparum in erythrocytes, SYBR Green DNA, 72 h; series mostly up to 28.7 µM
In short: as §1

Measured: Potency
Potency is the fitted concentration of half-maximal effect.

C[C@]12CC[C@H](O)CC1=CCC1C2CC[C@]2(C)C(=O)CC[C@@H]12 (stereo not given in full)
active: CP297 19 µM
inactive: all other assays above

C[N+]1([O-])[C@@H]2CC(OC(=O)[C@@H](CO)c3ccccc3)C[C@@H]1[C@H]1O[C@H]12 (stereo not given in full)
inactive: all assays above
